Measurements: PubChem BioAssay
Activity calls are given as the source filed them. Unless noted, the rule behind the calls is not given here.

Columns and labels:
[1] = HepG2 liver cancer cell viability effects, profiling panel, resazurin fluorescence, 24 h, PK04 Diversity Set (AID 1172); details: higher = more signal
[2] = basal S. cerevisiae growth modulation, no modifier, primary screen, OD600, strain BY4716, 24 h, basal condition (AID 1173); details: OD600, 24 h, higher = more signal, called active from +8 up or from −8 down
[3] = MM1S myeloma cell viability, profiling panel, resazurin fluorescence, basal, 24 h, PK04 Diversity Set (AID 1174); details: higher = more signal, called active from +8 up or from −8 down;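 note: MM1S multiple myeloma cell line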
[4] = target: Dihydroorotate dehydrogenase (quinone), mitochondrial (Plasmodium falciparum (isolate 3D7)) (UniProt Q08210); experiment: PfDHODH enzyme inhibitors, primary screen, biochemical, C-terminal His tag, absorbance 600 nm (AID 1175); details: DCIP absorbance 600 nm, higher = more signal, called active from +8 up or from −8 down;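 note: recombinant parasite enzyme with a five histidine tag at its C terminus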
Dihydroorotate dehydrogenase (quinone), mitochondrial (Plasmodium falciparum (isolate 3D7)), sequence (Q08210 whole entry, looked up): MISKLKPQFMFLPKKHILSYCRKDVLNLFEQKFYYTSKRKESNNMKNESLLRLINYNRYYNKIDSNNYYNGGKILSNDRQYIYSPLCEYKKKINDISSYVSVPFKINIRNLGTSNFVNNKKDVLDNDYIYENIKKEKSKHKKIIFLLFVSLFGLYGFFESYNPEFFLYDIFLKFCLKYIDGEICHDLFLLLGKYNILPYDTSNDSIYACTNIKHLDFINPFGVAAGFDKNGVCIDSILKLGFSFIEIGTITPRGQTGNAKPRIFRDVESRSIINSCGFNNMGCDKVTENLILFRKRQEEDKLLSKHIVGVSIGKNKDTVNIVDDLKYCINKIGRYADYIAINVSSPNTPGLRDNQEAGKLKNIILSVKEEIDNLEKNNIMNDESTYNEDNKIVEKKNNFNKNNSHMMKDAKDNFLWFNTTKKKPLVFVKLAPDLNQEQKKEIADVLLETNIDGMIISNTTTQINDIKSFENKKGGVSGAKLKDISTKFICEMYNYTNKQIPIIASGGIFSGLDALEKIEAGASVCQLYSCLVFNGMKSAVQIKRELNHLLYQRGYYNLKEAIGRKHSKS

[5] = P. aeruginosa biofilm formation inhibitors, primary screen, strain PAO1, LB-PBS medium, absorbance 600 nm (AID 1176); details: P. aeruginosa PAO1 growth/biofilm, A600, 12 h; higher = more signal
[6] = S. cerevisiae RM11-1a growth modifiers, primary screen, strain RM11-1a, OD600, basal, 24 h (AID 1177); details: OD600, 24 h, higher = more signal, called active from +8 up or from −8 down;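 note: cultures grown under basal conditions with no added stressor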
[7] = E. coli acrAB mutant growth effects, primary screen, E. coli filamentation inducers, strain DRC39, OD650, 24 h (AID 1178); details: higher = more signal, called active from +8 up or from −8 down;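 note: growth measured as culture turbidity by optical density at 650 nm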
[8] = E. coli acrAB mutant growth effects, primary screen, E. coli filamentation inducers, strain DRC39, OD650, 48 h (AID 1179);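 note: screen aims at cell division blockers that make cells filament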; details: E. coli DRC39 delta-acrAB growth, higher = more signal, called active from +8 up or from −8 down
[9] = RPMI8226 myeloma cell viability, profiling panel, resazurin fluorescence, basal, 24 h, PK04 Diversity Set (AID 1180); details: higher = more signal;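 note: RPMI8826 multiple myeloma cell line at 5000 cells per well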
[10] = target: E3 ubiquitin-protein ligase XIAP (Homo sapiens) (UniProt P98170); experiment: XIAP binders, primary screen, biophysical, small-molecule microarray, fluorescence 635 nm (AID 1181); details: small-molecule microarray binding, higher = more signal;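 note: score merges 667 nm emission and signal to noise over triplicate slides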
E3 ubiquitin-protein ligase XIAP (Homo sapiens), sequence (P98170 whole entry, looked up): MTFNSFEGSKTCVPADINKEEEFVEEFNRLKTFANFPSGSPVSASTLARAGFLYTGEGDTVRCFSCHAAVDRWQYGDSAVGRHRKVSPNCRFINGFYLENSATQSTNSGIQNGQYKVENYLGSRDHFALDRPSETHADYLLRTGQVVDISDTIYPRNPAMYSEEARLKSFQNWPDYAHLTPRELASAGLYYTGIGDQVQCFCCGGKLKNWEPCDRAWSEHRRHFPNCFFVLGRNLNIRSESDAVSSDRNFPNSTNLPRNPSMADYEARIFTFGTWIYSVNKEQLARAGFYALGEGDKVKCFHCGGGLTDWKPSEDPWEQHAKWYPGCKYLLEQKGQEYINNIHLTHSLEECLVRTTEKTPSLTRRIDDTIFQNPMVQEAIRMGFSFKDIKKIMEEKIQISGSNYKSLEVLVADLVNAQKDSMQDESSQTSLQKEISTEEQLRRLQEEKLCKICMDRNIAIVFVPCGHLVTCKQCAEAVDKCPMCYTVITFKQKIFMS

[11] = tested on: XIP peptide (Xip251-270) binding; experiment: small-molecule binders of XIP peptide, primary screen, biochemical, small-molecule microarray, fluorescence 635/667 nm, 0.1 µg/mL protein (AID 1182); details: fluorescent protein binding, 635 nm, higher = more signal, called active from +8 up or from −8 down
[12] = tested on: XIP peptide (Xip251-270); experiment: small-molecule binders of XIP peptide, primary screen, biochemical, small-molecule microarray, fluorescence 635/667 nm, 0.5 µg/mL protein (AID 1183); details: small-molecule microarray binding, fluorescence 635 nm; higher = more signal
[13] = Plasmodium falciparum growth inhibition, primary screen, strain 3D7, DAPI fluorescence, 100 nL (AID 1184);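 note: parasites grown inside human red blood cells in medium with human serum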; details: P. falciparum 3D7 growth, 3 d, higher = more signal
[14] = target: Homeobox protein Hox-A13 (Mus musculus) (UniProt Q62424); experiment: inhibitors of HoxA13-DNA binding, primary screen, biochemical, fluorescence polarization, labeled oligonucleotide (AID 1185); details: 15 min, higher = more signal, called active from +8 up or from −8 down
Homeobox protein Hox-A13 (Mus musculus), sequence (Q62424 whole entry, looked up): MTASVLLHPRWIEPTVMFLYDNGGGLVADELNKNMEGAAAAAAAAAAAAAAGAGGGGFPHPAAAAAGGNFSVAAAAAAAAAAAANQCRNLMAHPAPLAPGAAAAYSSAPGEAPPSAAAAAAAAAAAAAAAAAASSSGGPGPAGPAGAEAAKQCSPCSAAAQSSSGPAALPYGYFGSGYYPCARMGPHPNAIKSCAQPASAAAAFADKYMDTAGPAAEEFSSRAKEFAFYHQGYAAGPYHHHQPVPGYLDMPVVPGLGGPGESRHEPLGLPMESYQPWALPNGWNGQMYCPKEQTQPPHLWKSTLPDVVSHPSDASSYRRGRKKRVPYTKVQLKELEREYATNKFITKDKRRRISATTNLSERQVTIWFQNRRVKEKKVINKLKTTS

[15] = inhibitors of hydroxyurea-induced Chk1 phosphorylation, primary screen, imaging, HeLa, phospho-Chk1 antibody, percent positive cells (AID 1186); details: hydroxyurea-induced phospho-Chk1 immunofluorescence imaging, higher = more signal
[16] = inhibitors of hydroxyurea-induced Chk1 phosphorylation, primary screen, imaging, HeLa, phospho-Chk1 nuclear intensity (AID 1187); details: hydroxyurea-induced phospho-Chk1 immunofluorescence imaging, higher = more signal

Compound | z-score [1] | z-score [2] | z-score [3] | composite z-score [4] | z-score [5] | z-score [6] | z-score [7] | z-score [8] | z-score [9] | composite z-score [10] | composite z-score [11] | composite z-score [12] | z-score [13] | z-score [14] | z-score [15] | z-score [16]
CO[C@H]1O[C@H](CO)[C@@H](OC(=O)Nc2cccc(F)c2)[C@H](OC(=O)Nc2ccccc2)[C@H]1OC(=O)Nc1ccccc1 | -2.71 | 0.311 (inactive) | -4.75 (inactive) | -0.599 (inactive) | -0.261 (inactive) | 1.77 (inactive) | 1.11 (inactive) | 0.194 (inactive) | -4.5 | 0.072 | 0.879 (inactive) | 0.882 | -2.38 | -5.97 (inactive) | -0.357 (inactive) | 0.161 (inactive)
O=C1NC(=O)C2C1C=CC(C(O)c1ccc(-c3ccccc3)s1)N2Nc1ccc(Cl)cc1Cl (stereo not drawn) | -3.58 | -1.99 (inactive) | -1.69 (inactive) | 0.0414 (inactive) | 2.64 (inactive) | 0.856 (inactive) | 0.457 (inactive) | -1.2 (inactive) | -1.75 | 0.849 | -0.142 (inactive) | 0.701 | -0.0328 | -3.64 (inactive) | 0.197 (inactive) | 0.136 (inactive)
O=C(NC1CC1)[C@@H]1c2ccccc2C(=O)N(C2Cc3ccccc3C2)[C@H]1c1ccc(CO)cc1 | 0.21 | -0.009 (inactive) | 0.475 (inactive) | -0.0711 (inactive) | 0.196 (inactive) | 0.397 (inactive) | 0.223 (inactive) | 0.722 (inactive) | 0.543 | -0.0044 | 0.456 (inactive) | 0.657 | -0.69 | -1.14 (inactive) | -0.217 (inactive) | 0.0084 (inactive)
CC(C)N1CC=CC23O[C@@H]4C=CCOC(=O)[C@@H]4[C@H]2C(=O)N(CCCCCO)[C@@H]3C1=O (stereo partly drawn) | 0.413 | -0.746 (inactive) | 1.27 (inactive) | -1.85 (inactive) | 0.897 (inactive) | -1.06 (inactive) | 0.319 (inactive) | -0.134 (inactive) | 0.888 | -0.216 | 0.334 (inactive) | 0.729 | -0.758 | -3.4 (inactive) | 0.0031 (inactive) | -0.0755 (inactive)
NC(=O)[C@@]1(Cc2ccccc2)N=C(c2ccc(OCCCO)cc2)O[C@H]1c1ccccc1 | -0.815 | -1.05 (inactive) | 0.597 (inactive) | 0.842 (inactive) | 0.466 (inactive) | -0.541 (inactive) | 1.54 (inactive) | 0.915 (inactive) | -0.0693 | 0.225 | 1.08 (inactive) | -0.41 | -0.689 | -5.07 (inactive) | -0.18 (inactive) | 0.135 (inactive)
CC(CO)N1C(=O)[C@@H]2C3C(=O)OCCC/C=C\[C@H]3OC23C=CCN(CCN2CCOCC2)C(=O)[C@@H]13 (stereo partly drawn) | -0.167 | -0.193 (inactive) | -0.72 (inactive) | -0.387 (inactive) | 0.053 (inactive) | -0.137 (inactive) | 0.218 (inactive) | 0.685 (inactive) | -0.784 | 1.01 | -0.134 (inactive) | -0.0838 | 0.339 | -4.25 (inactive) | -0.957 (inactive) | -1.88 (inactive)
CN(C)CCCC[C@@H]1NC(=O)[C@H]2C[C@@H](C(=O)NCCCCCN)[C@@H](c3cccc(OCCO)c3)N2C1=O | 0.306 | -0.7 (inactive) | 0.606 (inactive) | -0.997 (inactive) | 0.118 (inactive) | -0.629 (inactive) | 0.139 (inactive) | -0.386 (inactive) | 0.932 | 0.0101 | 2.88 (inactive) | 0.84 | -0.419 | -2.91 (inactive) | 0.658 (inactive) | 0.729 (inactive)
Cc1ccc(S(=O)(=O)N2C[C@@H](C(=O)O)[C@H](Sc3ccccc3)C[C@H]2c2ccccc2)cc1 | -0.199 | -0.638 (inactive) | -0.26 (inactive) | -1.43 (inactive) | 0.409 (inactive) | -0.339 (inactive) | -0.529 (inactive) | -1.55 (inactive) | -0.911 | -0.303 | 0.117 (inactive) | 0.779 | -0.0652 | -7 (inactive) | 0.442 (inactive) | 0.283 (inactive)
CCN(CC)c1ccc(N2CC=CC34O[C@@H]5/C=C\CCC(C)OC(=O)C5[C@H]3C(=O)N(CCCCCO)[C@@H]4C2=O)cc1 (stereo partly drawn) | 0.18 | -0.596 (inactive) | 0.603 (inactive) | 0.513 (inactive) | -0.469 (inactive) | -0.147 (inactive) | 0.95 (inactive) | 1.1 (inactive) | 0.802 | -0.161 | -0.474 (inactive) | 0.102 | -0.0194 | -5.39 (inactive) | 0.489 (inactive) | 0.673 (inactive)
CCCNC(=O)[C@@]1(Sc2ccc(C)cc2)CC(=O)N(Cc2ccccc2C(F)(F)F)[C@@H]1c1ccc(CO)cc1I | -0.103 | -3.06 (inactive) | -2.54 (inactive) | -0.469 (inactive) | 0.298 (inactive) | -1.68 (inactive) | 0.044 (inactive) | -0.478 (inactive) | -2.15 | -0.181 | -0.163 (inactive) | 0.704 | -1.69 | -1.3 (inactive) | -0.104 (inactive) | 0.0829 (inactive)
OB1C=CCC(CCc2ccccc2)O1 (stereo not drawn) | -0.246 | -3.2 (inactive) | 0.506 (inactive) | -0.685 (inactive) | 1.45 (inactive) | -2.36 (inactive) | 2.73 (inactive) | 0.96 (inactive) | 0.23 | -0.275 | -1.15 (inactive) | 0.965 | -0.355 | -2.13 (inactive) | -0.591 (inactive) | -0.212 (inactive)
O=C1O[C@@H](c2ccccc2)[C@@H](c2ccccc2)N2[C@@H](c3ccc(OCCO)cc3)[C@]3(C(=O)Nc4ccc(C#CC5=CCCCC5)cc43)[C@@H](C(=O)N3CCCCCCC3)[C@H]12 | -0.399 | 0.593 (inactive) | 0.0902 (inactive) | -0.73 (inactive) | 1.77 (inactive) | 0.911 (inactive) | -1.32 (inactive) | 0.0745 (inactive) | 0.152 | 0.642 | 1.43 (inactive) | 0.679 | -2.22 | -15.4 (active) | 0.201 (inactive) | 0.474 (inactive)
COCCOC(=O)N1C(=O)[C@@]2(c3cc(C#CC4=CCCCC4)ccc31)[C@H](C(N)=O)[C@H]1C(=O)O[C@H](c3ccccc3)[C@H](c3ccccc3)N1[C@@H]2c1ccc(O)cc1 | -0.495 | -0.268 (inactive) | -2.03 (inactive) | -1.37 (inactive) | 1.37 (inactive) | -1.07 (inactive) | 0.273 (inactive) | 1.03 (inactive) | -4.15 | -0.223 | 1.79 (inactive) | 0.769 | 0.55 | -0.393 (inactive) | -0.371 (inactive) | -0.552 (inactive)
[N-]=[N+]=NCc1ccccc1[C@@H]1OC(c2ccc(OCCCO)cc2)=N[C@]1(CCS(=O)(=O)c1ccccc1)C(=O)N1CCCCC1 | -0.227 | 0.287 (inactive) | -0.814 (inactive) | 0.667 (inactive) | 0.286 (inactive) | -0.0163 (inactive) | -0.523 (inactive) | -0.213 (inactive) | -0.808 | 0.0174 | 0.603 (inactive) | 0.772 | -2.23 | -1.6 (inactive) | 0.202 (inactive) | 0.161 (inactive)
C=CCC(OC(C)=O)[C@@H]1[C@@H](N(Cc2ccc(-c3cccc(C(F)(F)F)c3)o2)C(=O)Cc2ccc(OC)cc2)c2cc(OCCCO)ccc2N1C(=O)c1ccc2ccccc2c1 (stereo partly drawn) | -0.29 | -1.44 (inactive) | 0.598 (inactive) | 0.165 (inactive) | -0.841 (inactive) | 0.0979 (inactive) | 0.751 (inactive) | 0.489 (inactive) | 0.187 | 0.144 | 0.397 (inactive) | 0.0642 | -2.16 | -2.43 (inactive) | 0.171 (inactive) | 0.284 (inactive)
CCCCC(=C=CC[C@H](O)c1cccc(OCCO)c1)C[C@H](O)c1ccccn1 | 1.7 | -1.1 (inactive) | 1.03 (inactive) | -2.69 (inactive) | -0.235 (inactive) | -1.49 (inactive) | 1.58 (inactive) | 1.58 (inactive) | 1.83 | -0.188 | 0.0547 (inactive) | 0.661 | -1.78 | -4.75 (inactive) | -0.949 (inactive) | -0.278 (inactive)
CCCCN1CC=CC23O[C@@H]4/C=C\CCCOC(=O)C4[C@H]2C(=O)N(CCCCCO)[C@@H]3C1=O (stereo partly drawn) | 0.641 | -0.287 (inactive) | 0.451 (inactive) | -0.757 (inactive) | 1.02 (inactive) | -1.06 (inactive) | 0.0497 (inactive) | -0.15 (inactive) | 0.313 | 0.161 | -0.359 (inactive) | 0.41 | 1.34 | -4.13 (inactive) | 1.19 (inactive) | 0.831 (inactive)
Cc1ccc(S[C@]2(C(=O)NCC(C)C)CC(=O)N(Cc3cc(C(F)(F)F)cc(C(F)(F)F)c3)[C@@H]2c2ccc(CO)cc2)cc1 | -0.0834 | -0.58 (inactive) | -0.656 (inactive) | -0.099 (inactive) | 0.559 (inactive) | -0.622 (inactive) | -0.995 (inactive) | -0.882 (inactive) | -0.321 | -0.142 | -0.0537 (inactive) | 0.0501 | -0.309 | -2.19 (inactive) | -0.0406 (inactive) | -0.284 (inactive)
